Data taken from ChEMBL document CHEMBL1157539, “Thousands of chemical starting points for antimalarial lead identification” (Nature, 2010).

Columns and labels:
Assay type in all cases: functional
[1] = system: Plasmodium falciparum; test: GSK_TCMDC: Inhibition of Plasmodium falciparum 3D7 in whole red blood cells, using parasite LDH activity as an index of growth. Test compounds present at 2uM
[2] = system: Plasmodium falciparum; test: GSK_TCMDC: Inhibition of Plasmodium falciparum Dd2 in whole red blood cells, using parasite LDH activity as an index of growth. Test compounds present at 2uM
[3] = system: HepG2; test: GSK_TCMDC: Percent inhibition of human HepG2 cell line. Test compounds present at 10uM.

| SMILES | Inhibition [1] [%] | Inhibition [2] [%] | Inhibition [3] [%] |
| --- | --- | --- | --- |
| O=C(O)C(F)(F)F.c1ccc2c(c1)CN(Cc1cc3ccccc3[nH]1)CC1(CCN(Cc3c[nH]c4cnccc34)CC1)O2 | 100 | 62 | 27 |
| CCC[C@@H]([C@@H](Cc1ccc(C)s1)C(=O)N[C@@H](CNC(C)=O)C(=O)Nc1nccs1)N(O)C=O | 97 | 96 | 0 |
| N#CCCN1CCN(Cc2cccc(-c3ccc(-c4nc5ccccc5[nH]4)s3)c2)CC1.O=C(O)C(F)(F)F | 96 | 8 | 48 |
| Cn1c(NC(=O)c2ccc(CNC(=O)c3ccc(O)c(-c4ccc(Cl)c(Cl)c4)c3)cc2)nc2ccccc21 | 94 | 74 | 20 |
| Cc1cccc(Nc2nccc(NCC(O)c3ccc(C(F)(F)F)cc3)n2)c1 (stereo not given) | 100 | 54 | 11 |
| CCc1cn2c3c(cc(C(=O)N[C@@H](Cc4cc(F)cc(F)c4)[C@H](O)CNC4CCCCC4)cc13)N(C)S(=O)(=O)CC2.O=CO | 100 | 99 | 9 |
| COc1cc(NC(=O)N2CCOC(CCN3CCC(c4ccccc4)CC3)(c3ccc(Cl)c(Cl)c3)C2)cc(OC)c1OC (stereo not given) | 93 | 73 | 15 |
| Cc1ccc(-c2nnc(Nc3ccc(CC(N)=O)cc3)c3ccccc23)cc1S(=O)(=O)NCC1CCCO1 (stereo not given) | 83 | 64 | 0 |
| Cc1cc(F)ccc1Nc1nc(N(C)c2ccccc2)c2cc(OCCN(C)C)ccc2n1 | 94 | 55 | 37 |
| N=C(NCc1ccc(O)cc1)Nc1nc(-c2ccc(OCCCn3ccnc3)cc2)cs1 | 100 | 89 | 13 |
| CN(C)CCOc1ccnc2ccc(NC(=O)Cc3ccc(-c4ccncc4)c4ccccc34)cc12 | 100 | 100 | 10 |
| O=C(Nc1ccc(I)cc1)N1CCc2sccc2C1CN1CCCCC1 (stereo not given) | 90 | 0 | 33 |
| Cc1noc(-c2ccc(NC[C@@H](C)NC[C@H](O)c3cccc(Cl)c3)cc2)n1 | 97 | 84 | 11 |
| Cn1cncc1-c1ccc2ncnc(Nc3ccc(OCc4ccccc4)cc3)c2c1 | 100 | 99 | 4 |
| COc1cc(F)c2ncc(Cl)c([C@H](O)CN3CCC(NCc4ccc5c(n4)NC(=O)CO5)CC3)c2c1.Cl | 99 | 99 | 14 |
| CCCN(CCC)C(=O)c1cc(C(=O)N[C@@H](Cc2ccccc2)[C@H](O)CNC(C)(C)c2cccc(C(F)(F)F)c2)cc(N2CCCCS2(=O)=O)c1 | 99 | 98 | 19 |
| CC(C)C[C@@H](/C=N/N1CC(=O)NC1=O)NC(=O)[C@H](CC(C)C)NC(=O)c1ccc(OCCN2CCOCC2)cc1 | 94 | 79 | 11 |
| O=C(NCCCCCN1CCC(c2c[nH]c3ccccc23)CC1)Nc1ccc(I)cc1 | 100 | 0 | 51 |
| Cc1ccc2nc(-c3ccc(C(=O)NC4CCN(Cc5ccccc5)CC4)cc3)[nH]c2c1C | 100 | 46 | 22 |
| Cc1cc(NC(=O)c2cc(S(=O)(=O)N3CCCCC3)ccc2C)no1 | 95 | 29 | 0 |

| SMILES | Inhibition [1] [%] | Inhibition [2] [%] | Inhibition [3] [%] |
| --- | --- | --- | --- |
| COc1ccc(CC(=O)NC(CCN2CCC3(CCc4ccccc43)CC2)c2ccc(Cl)c(Cl)c2)cc1 (stereo not given) | 90 | 75 | 28 |
| CC(=O)Nc1ccc(C(=O)Nc2ccc(-c3cccc(-c4nc5ccccc5[nH]4)c3)cc2)cn1 | 99 | 84 | 34 |
| CCCCCCc1cnc2nc(N)nc(N)c2c1C | 93 | 20 | 67 |
| O=C(c1ccc(-c2ccc(-c3nc4cc(F)ccc4[nH]3)cc2)cc1)N1CCCCC1CN1CCC(O)C1 (stereo not given) | 90 | 100 | 24 |
| Cc1cc(NC2CCN(CC3CCCCC3)C2)nc(Nc2ccc(Br)cc2)n1 (stereo not given) | 100 | 83 | 22 |
| CCc1ccc(NC(=O)c2cccc(CN3CCCN(CC4CCCCC4)CC3)c2)cc1.O=C(O)C(F)(F)F | 85 | 41 | 62 |
| Cl.N#Cc1ccc(CCNc2nccc(-c3cccc(CN4CCNCC4)c3)n2)cc1 | 83 | 0 | 5 |
| COc1ccc(-c2cc(C(=O)Nc3ccc(CCCN(C)Cc4ccc(OC)c(OC)c4)cc3)c3ccccc3n2)cc1 | 92 | 47 | 40 |
| COc1ccc2[nH]ccc(=NN=Cc3ccc(F)cc3)c2c1 | 98 | 54 | 2 |
| COc1ccc2cc(C=NNc3nc4ccccc4[nH]3)c(Cl)nc2c1 | 100 | 90 | 2 |
| CCCn1c(Sc2ccc(C#N)c([N+](=O)[O-])c2)nnc1-c1ccc(OC)cc1 | 94 | 95 | 0 |
| COc1ccc(CN(C)CCCCc2ccc(NC(=O)COc3cccc4sc5ccccc5c(=O)c34)cc2)cc1OC.O=C(O)C(=O)O | 100 | 84 | 26 |
| Cc1ccccc1C1CCN(C2CCC(NC(=O)/C=C/c3ccc(C(F)(F)F)cc3)CC2)CC1 (stereo not given) | 95 | 19 | 64 |
| CN(C)CCCN1CCN(C(=O)c2cc3cc(-c4ccccc4)ccc3n2S(=O)(=O)c2ccccc2)CC1 | 100 | 94 | 32 |
| O=c1cc(NCCCNC2CCc3ccc(Cl)cc32)[nH]c2ccccc12 (stereo not given) | 92 | 39 | 0 |
| CCc1c(CCNCCCCCCNC(C)Cc2ccc3c(c2CC)OCO3)ccc(OC)c1OC.Cl (stereo not given) | 100 | 64 | 100 |
| CC(=O)c1ccc(N2CCN(C(=O)Nc3ccc(Cl)cc3)CC2)cc1 | 97 | 0 | 4 |
| FC(F)(F)c1ccc2nccc(NCc3ccccc3)c2c1 | 93 | 56 | 18 |
| CN(C)CCCOc1cccc(CCNCc2cccc(Oc3ccc(Cl)cc3)c2)c1.O=C(O)C(F)(F)F | 93 | 67 | 72 |
| Cc1cc(C(=O)N(Cc2ccc(-c3ccc(CNCCc4ccc(S(C)(=O)=O)cc4)cn3)cc2)C(C)CN(C)C)ccc1[N+](=O)[O-].O=C(O)C(F)(F)F (stereo not given) | 99 | 46 | 17 |

| SMILES | Inhibition [1] [%] | Inhibition [2] [%] | Inhibition [3] [%] |
| --- | --- | --- | --- |
| Cc1ccc(C)c(Cn2ccc3nc(N)nc(N)c32)c1 | 97 | 3 | 65 |
| COc1cc2nc(N3CCC(CNC(=O)c4ccc(-c5ccc(C#N)cc5C)cc4)CC3)nc(N)c2cc1OC | 100 | 99 | 28 |
| Cc1nc(C)c(-c2ccc(C(F)(F)F)cc2)c(O)c1Br | 98 | 96 | 0 |
| O=C(NC(c1ccccc1)c1ccccc1)C(c1cc2ccccc2o1)N1CCN(C(c2ccccc2)c2ccccc2)CC1 (stereo not given) | 95 | 78 | 0 |
| CCCOc1ccccc1C(=O)Nc1nonc1-c1ccc(OCC)c(OCC)c1 | 99 | 89 | 46 |
| O=C(Nc1ccc(Cn2ncc(N3CCCNCC3)c(Cl)c2=O)cc1)Nc1ccc(SC(F)(F)F)cc1.O=C(O)C(F)(F)F | 93 | 68 | 9 |
| Cc1ccc(NC(=O)NC2CCN(CCCCCNC(=O)C3CC3c3ccc(Cl)c(Cl)c3)CC2)cc1 (stereo not given) | 100 | 19 | 35 |
| OC1=C2C(=Nc3ccccc3SC2c2ccccc2)c2ccccc21 (stereo not given) | 86 | 94 | 5 |
| Cc1noc(C)c1-c1cccc(CNCc2cccc(-c3cccc(-c4nc5cccc(C)c5[nH]4)c3)c2)c1.O=C(O)C(F)(F)F | 100 | 66 | 15 |
| Cc1ccc2c(Cl)c(C(=O)N3CCCc4ccccc43)sc2c1 | 99 | 15 | 4 |
| Cc1cc(Cl)c(S(=O)(=O)NC(C)(C)C)cc1OCC(=O)NC1CCCCC1 | 93 | 53 | 10 |
| COc1ccc(CCn2c(=N)c(C(=O)NCc3ccccc3)cc3c(=O)n4ccccc4nc32)cc1 | 100 | 18 | 14 |
| COc1ccc2nccc([C@@H](O)CN3CCC(NC(=O)/C=C/c4cccc(NC(C)=O)c4)CC3)c2c1 | 90 | 60 | 5 |
| c1ccc(CCNc2nc(NCC(c3ccccc3)c3ccccc3)c3nc[nH]c3n2)cc1 | 100 | 95 | 9 |
| CN1CCN(CCCN(C(=O)Nc2cc(C(F)(F)F)cc(C(F)(F)F)c2)c2ccccc2Cc2ccccc2)CC1 | 89 | 92 | 35 |
| CC(CO)(CO)NCc1cc2c3ccccc3c(CNC(C)(CO)CO)cc2c2ccccc12.CS(=O)(=O)O | 96 | 98 | 40 |
| COc1ccc2ncc(Cl)c(N3CCC(CCNCc4ccc5c(n4)NC(=O)CS5)CC3)c2c1.Cl | 89 | 82 | 33 |
| COc1cccc(CCN(Cc2ccccc2-c2ccc(CNC3CC(C)(C)NC(C)(C)C3)cc2)C(=O)NC2CCCCC2)c1.Cl | 100 | 99 | 97 |
| Cc1c(C(=O)Nc2cc(Sc3ccc(F)cc3)cc([N+](=O)[O-])c2)sc2ncn(Cc3ccccc3F)c(=O)c12 | 98 | 45 | 2 |
| CNCCNCc1cccc(-c2cccc(-c3nc4cc(F)ccc4[nH]3)c2)c1.O=C(O)C(F)(F)F | 98 | 15 | 20 |
